Hits are enriched below; roughly 2.3% of the tested compounds scored in any of these assays.
A549 viability – Nrf2 qHTS screen for inhibitors: counterscreen for cytotoxicity; AID 504648, 2011; 390,000 compounds, 0.16% hits; Potency, µM (top dose mostly 46 µM), hits mostly inhibitors; A549 ARE-Fluc cells, CellTiter-Fluor viability, 18-24 h
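A549 ARE_Fluc cells in 5% FBS OPTI-MEM were exposed to compounds in concentration-response for 18-24 h at 37 deg C. Viability was read by CellTiter-Fluor fluorescence (Ex 405/Em 525) after 30 min, before the luciferase read.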
Nrf2 block – Nrf2 qHTS screen for inhibitors. 360,000 compounds, 2.1% hits. A549 ARE-Fluc reporter, luciferase luminescence, 18-24 h. AID 504444, 2011. Potency, µM (highest dose often 46 µM), actives largely listed as inhibitors; also: nearly all actives have a fitted effect of over 60% in size
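Concentration-response testing used A549 ARE_Fluc cells at 5000 cells/well. Following an 18-24 h compound incubation, viability was read by fluorescence (Ex 405/Em 525) and luciferase output by luminescence.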
Mito fusion yeast – qHTS Assay for Small Molecule Inhibitors of Mitochondrial Division or Activators of Mitochondrial Fusion; Potency, µM (top dose mostly 46.1 µM), usual class: activators; AID 485298, 2010; 320,000 compounds, 0.23% hits; S. cerevisiae fusion-defective mutant growth rescue, CellTiterGlo 48 h; also: nearly all actives have a fitted effect of over 45% in size
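Yeast fusion mutant, YPEG (non-fermentable carbon), compound, 48 h at 37C non-permissive; CellTiterGlo added, 10 min RT, luminescence read. Rescued growth = division inhibition.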
Nrf2 activator – qHTS of Nrf2 Activators | AREc32 ARE-luciferase reporter (MCF7-derived line), luminescence, 24 h | Potency, µM (highest dose often 46.1 µM), usual class: activators | 410,000 compounds, 0.31% hits | AID 624171, 2012; also: nearly all actives have a fitted effect of over 65% in size
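Reporter line AREc32 (ARE-Fluc), seeded overnight in OPTI-MEM with 5% FBS; compound pin-transferred, 24 hr at 37 deg C, 5% CO2; luminescent read-out.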
miR-21 act – qHTS Assay for Modulators of miRNAs and/orActivators of miR-21; HeLa miR-21 FLuc reporter, luciferase, 48 h; Potency, µM (titrated, usually from 38.3 µM), most hits filed as activators; 340,000 tested, under 10 active; AID 2288, 2010;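 also: miR-21 action dims this reporter so a rising signal means less miR-21 action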
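HeLa cells stably expressing CMV-driven firefly luciferase with a downstream miR-21 binding sequence, endogenously expressing miR-21, were treated with titrations (up to about 40uM final) for 48 hours at 37 degree Celsius. Luciferase luminescence was read after lysis.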
Hits are given with their value; - = inactive; ? = inconclusive; . = not tested or not shown. Calls follow the shape of the dose curve; as a rule, active = well fitted curve in the direction sought with a large enough effect; inconclusive = small, poorly fitted or top-dose-only effect, or another doubt; inactive = no such curve, though single readings can be large; an effect the other way counts as inactive or inconclusive.

SMILES	A549 viability	Nrf2 block	Mito fusion yeast	Nrf2 activator	miR-21 act
CNC(=O)c1cccn(Cc2ccc(C(F)(F)F)cc2)c1=O	-	?	-	?	-
COc1cc2c3cc1Oc1cc(ccc1O)C[C@@H]1c4c(cc(OC)c(O)c4Oc4cccc(c4)C[C@@H]3N(C)CC2)CC[N+]1(C)C	-	-	-	-	.
CCOc1ccc(CCNC(=O)c2ccc(CS(=O)(=O)c3ccccc3C)o2)cc1OCC	-	?	.	-	-
CC(=O)C1C(N2CC2)CC2C3CCC4=CC(=O)CCC4(C)C3CCC21C (stereo not given)	16µM	-	.	-	.
O=[N+]([O-])c1oc2ccc3ccccc3c2c1CCO	?	18µM	.	-	.
CCN(CC(=O)Nc1ccccc1C(F)(F)F)C(=O)CCSc1ccc(F)cc1	-	?	-	-	.
O=C(Nc1ccc(Oc2ccc(Cl)cc2)c(Cl)c1)c1cc(I)cc(I)c1O	?	?	-	-	-
COC1=CC(=O)[C@]2(C=C1OC)OC[C@@H]1Oc3c(ccc4c3C=CC(C)(C)O4)C(=O)[C@@H]12	-	0.65µM	.	-	.
CC1=C(O)C(=O)C=C2C1=CC=C1C2(C)CCC2(C)C3CC(C)(C(=O)O)CCC3(C)CCC12C (stereo not given)	?	18µM	.	-	.
Cc1[nH]n(-c2ccccc2)c(=O)c1C(c1ccc([N+](=O)[O-])cc1)c1c(C)[nH]n(-c2ccccc2)c1=O	-	-	-	-	-
COc1cc2c3c(c1OC)Oc1ccc(cc1)C[C@H]1c4c(cc(OC)c(OC)c4Oc4ccc(cc4)C[C@@H]3N(C)CC2)CCN1C	-	-	.	-	.
COc1ccc2oc(=O)c(C(=O)NCCc3c(C)[nH]c4ccc(F)cc34)cc2c1	-	-	.	-	?
COc1cc2c3cc1Oc1c(OC)c(OC)cc4c1[C@H](Cc1ccc(cc1)Oc1cc(ccc1O)C[C@H]3N(C)CC2)N(C)CC4	13µM	-	.	-	.
NC(=O)c1cccn(Cc2ccc(C(F)(F)F)cc2)c1=O	-	16µM	-	-	-
COc1cc2c(cc1O)C[C@H]1c3c(cc(O)c(OC)c3-2)CCN1C	-	-	-	-	.
O=[N+]([O-])c1ccc(C(c2ccc([N+](=O)[O-])cc2)c2ccc([N+](=O)[O-])cc2)cc1	-	23µM	.	-	.
CC12CCC(=O)C=C1CCC1C2CCC2(C)C(O)CCC12 (stereo not given)	-	-	-	-	-
CCOc1ccccc1NC(=O)c1sc2nc3c(cc2c1N)CN(Cc1ccccc1)CC3	-	?	.	-	-
COc1cc2c3cc1Oc1cc(ccc1O)C[C@@H]1c4c(cc(OC)c(O)c4Oc4ccc(cc4)C[C@H]3N(C)CC2)CCN1C	8.2µM	-	-	-	-
Nc1c(C(=O)OCc2ccccc2)c2nc3ccccc3nc2n1Cc1cccs1	?	23µM	-	-	-
Cc1ccccc1C(=O)Nc1ccc(C(=O)OCc2cc(=O)n3nc(C4CC4)sc3n2)cc1	-	.	.	-	?
CNC(=O)c1cccn(Cc2cc(C(F)(F)F)cc(C(F)(F)F)c2)c1=O	-	5.2µM	-	-	-
COc1ccc2cc1Oc1ccc(cc1)C[C@H]1c3cc(c(OC)cc3CCN1C)Oc1c(OC)c(OC)cc3c1[C@H](C2)N(C)CC3	6.5µM	?	-	-	?
CP(=O)(O)C1=CCNCC1	.	.	-	.	.
Nc1ccc2ccc3cccc[n+]3c2c1	?	13µM	-	-	-
SMILES	A549 viability	Nrf2 block	Mito fusion yeast	Nrf2 activator	miR-21 act
O=c1[nH]c(O)c(N=Nc2ccc(Cl)c(S(=O)(=O)Nc3ccccc3Cl)c2)c(=O)[nH]1	-	?	.	?	.
CCCn1cc(S(=O)(=O)c2ccc(OC)cc2)c(=O)c2cc(F)c(N3CCCCCC3)cc21	-	?	.	-	-
O=C(Oc1ccc2cc(Br)ccc2c1)N1CCCCCC1	.	.	-	.	-
O=C(Nc1ccc(C(F)(F)F)cc1)c1cccn(Cc2ccc3c(c2)OC(F)(F)O3)c1=O	-	?	-	-	-
Cc1c(P(=S)(c2ccccc2)c2ccccc2)[n+]2ccccc2n1CCc1ccccc1	-	?	.	-	.
O=C1/C(=C/c2ccccc2)C[C@@]2(O)[C@H]3Cc4ccc(O)c5c4[C@@]2(CCN3CC2CC2)C1O5 (stereo not given in full)	?	12µM	.	-	.
